Assay results: the supplement of paper PMC6992640

What follows are compounds tested on UCD52 (cells of a triple-negative basal-like breast cancer xenograft) (assay: cell viability of combination (% of vehicle); higher = less cytotoxic). Conditions: 1 µM; 72 h; partner dose: 10 nM.
Method: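 PDX cells were treated for 72 h with each drug at 1 µM plus afatinib (10 nM; 1 µM for WHIM30). Luciferase viability is expressed as percent of vehicle.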

Structure (SMILES)	cell viability of combination
Cc1cc(C(C#N)c2ccc(Cl)cc2)c(Cl)cc1NC(=O)c1cc(I)cc(I)c1O (stereo not given) [Closantel] + CN(C)C/C=C/C(=O)Nc1cc2c(Nc3ccc(F)c(Cl)c3)ncnc2cc1O[C@H]1CCOC1 [Afatinib]	75.8
CCCCCCCCCCCCCCCC[N+](C)(C)C.[Br-] [Cetrimonium Bromide (CTAB)] + CN(C)C/C=C/C(=O)Nc1cc2c(Nc3ccc(F)c(Cl)c3)ncnc2cc1O[C@H]1CCOC1 [Afatinib]	66.1
CCCCCCCCCCCC[N+](C)(C)CCOc1ccccc1.[Br-] [Domiphen Bromide] + CN(C)C/C=C/C(=O)Nc1cc2c(Nc3ccc(F)c(Cl)c3)ncnc2cc1O[C@H]1CCOC1 [Afatinib]	65.3
Cc1cc(C(C#N)c2ccc(Cl)cc2)c(Cl)cc1NC(=O)c1cc(I)cc(I)c1[O-].[Na+] (stereo not given) [Closantel Sodium] + CN(C)C/C=C/C(=O)Nc1cc2c(Nc3ccc(F)c(Cl)c3)ncnc2cc1O[C@H]1CCOC1 [Afatinib]	72.7
CCCCCCCCCCCCCCCC[n+]1ccccc1.[Cl-] [Cetylpyridinium Chloride] + CN(C)C/C=C/C(=O)Nc1cc2c(Nc3ccc(F)c(Cl)c3)ncnc2cc1O[C@H]1CCOC1 [Afatinib]	55.3
